According to PubChem BioAssay:
Several values for one entry are separate records, joined by “and”; a condition that tells them apart may be missing. Equal entries are not always repeated. Activity calls are given as the source filed them.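 Rule for the calls, unless noted: active = mean inhibition over 43.08%, the solvent-only control mean plus 3 SD; inactive = the rest.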

Key:
[1] = biological target: Nuclear receptor coactivator 3 (Homo sapiens) (UniProt Q9Y6Q9); assay: SRC3 coactivator transcriptional activity inhibitors, confirmation, cell-based, luminescence, quadruplicate (AID 588792); settings: HEK293 GAL4-SRC3 luciferase reporter, at 3.6 µM, active compounds read high;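 note: 0% = DMSO treated cells and 100% = gossypol at 36 µM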
Sequence of Nuclear receptor coactivator 3 (Homo sapiens) (Q9Y6Q9 whole entry, looked up, the tested form may be a part): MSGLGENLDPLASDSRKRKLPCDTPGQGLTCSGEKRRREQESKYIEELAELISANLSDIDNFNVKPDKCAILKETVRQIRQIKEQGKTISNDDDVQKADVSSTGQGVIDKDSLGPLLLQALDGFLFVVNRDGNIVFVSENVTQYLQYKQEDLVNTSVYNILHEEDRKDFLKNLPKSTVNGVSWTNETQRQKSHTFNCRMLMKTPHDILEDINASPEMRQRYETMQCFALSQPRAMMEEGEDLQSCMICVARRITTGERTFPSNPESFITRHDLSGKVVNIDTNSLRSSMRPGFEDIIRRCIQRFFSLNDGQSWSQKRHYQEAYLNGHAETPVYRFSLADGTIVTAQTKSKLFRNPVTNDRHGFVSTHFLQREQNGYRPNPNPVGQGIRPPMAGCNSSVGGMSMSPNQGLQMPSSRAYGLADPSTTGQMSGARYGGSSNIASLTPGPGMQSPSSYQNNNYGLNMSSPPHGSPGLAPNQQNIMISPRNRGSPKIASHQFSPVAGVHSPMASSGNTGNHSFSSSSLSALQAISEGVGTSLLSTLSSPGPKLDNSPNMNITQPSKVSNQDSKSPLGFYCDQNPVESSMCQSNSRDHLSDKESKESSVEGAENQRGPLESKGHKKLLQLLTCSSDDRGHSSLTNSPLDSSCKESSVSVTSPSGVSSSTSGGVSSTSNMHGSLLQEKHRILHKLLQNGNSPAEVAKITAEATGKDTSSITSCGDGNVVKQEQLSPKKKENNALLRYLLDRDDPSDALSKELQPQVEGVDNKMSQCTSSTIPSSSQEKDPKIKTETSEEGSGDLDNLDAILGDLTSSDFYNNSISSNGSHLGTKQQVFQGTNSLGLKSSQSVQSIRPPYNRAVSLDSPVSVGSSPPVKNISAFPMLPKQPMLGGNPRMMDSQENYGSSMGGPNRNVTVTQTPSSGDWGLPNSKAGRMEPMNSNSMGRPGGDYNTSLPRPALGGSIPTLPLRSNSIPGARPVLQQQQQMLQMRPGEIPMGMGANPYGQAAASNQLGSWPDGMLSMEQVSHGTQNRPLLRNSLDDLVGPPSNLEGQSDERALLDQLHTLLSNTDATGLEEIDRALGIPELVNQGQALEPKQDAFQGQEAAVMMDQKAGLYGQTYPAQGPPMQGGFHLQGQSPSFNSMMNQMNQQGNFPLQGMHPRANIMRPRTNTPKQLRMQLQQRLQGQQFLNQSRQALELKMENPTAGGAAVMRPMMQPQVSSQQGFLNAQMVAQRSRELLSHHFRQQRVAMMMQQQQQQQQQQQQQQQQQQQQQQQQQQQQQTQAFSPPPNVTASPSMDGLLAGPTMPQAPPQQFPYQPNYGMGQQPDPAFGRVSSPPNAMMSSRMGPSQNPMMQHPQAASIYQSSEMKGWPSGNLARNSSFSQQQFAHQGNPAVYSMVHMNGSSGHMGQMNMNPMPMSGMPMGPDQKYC

[2] = test system: transactivating tegument protein VP16 (Human herpesvirus 1), Gal4-VP16 luciferase reporter; assay: VP16 transactivation inhibitors, counter-screen for SRC3 inhibitor project, cell-based, luminescence, high throughput (AID 588794; in the data active = inhibition above about 30%); settings: mammalian cells, VP16-driven luciferase reporter luminescence; at 3.6 µM; active compounds read high
[3] = biological target: Nuclear receptor coactivator 1 (Homo sapiens) (UniProt Q15788); assay: SRC1 coactivator transcriptional activity inhibitors, confirmation, cell-based, luminescence, quadruplicate (AID 588820;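 active = mean inhibition above 46.68%, the untreated control wells mean plus 3 SD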;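 note: 0% = DMSO wells and 100% = gossypol 36 µM treated wells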); settings: HEK293 GAL4-SRC1 luciferase reporter, at 3.6 µM, active compounds read high
Sequence of Nuclear receptor coactivator 1 (Homo sapiens) (Q15788 whole entry, looked up, the tested form may be a part): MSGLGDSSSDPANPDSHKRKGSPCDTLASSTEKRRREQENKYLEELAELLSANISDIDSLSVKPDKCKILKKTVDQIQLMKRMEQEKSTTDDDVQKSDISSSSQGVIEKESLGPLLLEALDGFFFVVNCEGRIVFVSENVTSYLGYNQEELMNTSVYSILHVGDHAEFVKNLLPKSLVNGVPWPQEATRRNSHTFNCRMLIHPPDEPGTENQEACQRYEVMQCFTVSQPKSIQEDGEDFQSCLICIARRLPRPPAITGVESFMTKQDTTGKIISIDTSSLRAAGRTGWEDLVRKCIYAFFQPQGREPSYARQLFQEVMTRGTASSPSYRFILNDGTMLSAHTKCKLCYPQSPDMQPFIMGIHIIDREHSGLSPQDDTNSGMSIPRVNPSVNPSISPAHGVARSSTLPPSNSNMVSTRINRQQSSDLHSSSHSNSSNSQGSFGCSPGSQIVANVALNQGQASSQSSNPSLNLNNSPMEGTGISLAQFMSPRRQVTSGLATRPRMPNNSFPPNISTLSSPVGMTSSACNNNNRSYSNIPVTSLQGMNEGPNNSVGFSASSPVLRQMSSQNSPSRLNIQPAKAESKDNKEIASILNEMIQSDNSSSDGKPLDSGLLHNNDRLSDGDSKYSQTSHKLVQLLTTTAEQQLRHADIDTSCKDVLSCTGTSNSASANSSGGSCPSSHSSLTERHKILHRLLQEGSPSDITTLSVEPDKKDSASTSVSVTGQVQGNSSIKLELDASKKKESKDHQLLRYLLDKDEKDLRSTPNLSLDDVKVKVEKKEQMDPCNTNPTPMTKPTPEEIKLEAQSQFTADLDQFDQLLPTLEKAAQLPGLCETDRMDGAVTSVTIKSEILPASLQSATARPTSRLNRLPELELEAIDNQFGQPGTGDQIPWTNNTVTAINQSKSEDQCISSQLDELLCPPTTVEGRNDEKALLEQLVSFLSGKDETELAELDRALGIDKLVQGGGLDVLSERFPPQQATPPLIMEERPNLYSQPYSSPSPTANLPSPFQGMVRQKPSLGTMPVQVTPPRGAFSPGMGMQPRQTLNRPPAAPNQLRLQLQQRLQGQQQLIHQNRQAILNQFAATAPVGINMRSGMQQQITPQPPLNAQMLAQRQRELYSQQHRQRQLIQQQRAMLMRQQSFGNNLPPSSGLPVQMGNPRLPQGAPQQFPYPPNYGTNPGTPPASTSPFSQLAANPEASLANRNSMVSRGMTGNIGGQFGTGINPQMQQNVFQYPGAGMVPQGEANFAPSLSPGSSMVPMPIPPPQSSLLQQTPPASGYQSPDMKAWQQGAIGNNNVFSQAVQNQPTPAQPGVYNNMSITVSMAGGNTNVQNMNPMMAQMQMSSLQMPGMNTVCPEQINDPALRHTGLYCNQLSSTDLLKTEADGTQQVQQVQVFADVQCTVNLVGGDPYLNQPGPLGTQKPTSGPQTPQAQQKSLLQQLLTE

[4] = VP16 transactivation inhibitors, counter-screen for SRC1 inhibitor project, cell-based, luminescence, high throughput (AID 588824; in the data active = inhibition above about 25%); settings: cell-based VP16 transactivation luciferase luminescence; at 3.6 µM; active compounds read high
[5] = StAR promoter reporter inhibitors, counter-screen for LRH-1 inverse agonist project, cell-based, luminescence, high throughput (AID 651611; in the data active = inhibition above about 28%); settings: StAR promoter luciferase reporter counterscreen, at 3.6 µM, active compounds read high
[6] = biological target: Nuclear receptor subfamily 5 group A member 2 (Homo sapiens) (UniProt O00482); assay: LRH-1 (NR5A2) inverse agonists, retest, confirmation, cell-based, luminescence (AID 651613; in the data active = inhibition above about 42%;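 note: HEK293T cells co-transfected with LRH-1 and StAR promoter luciferase reporter; 0% = vehicle wells and 100% = parental cells lacking receptor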); settings: cell-based LRH-1 luciferase reporter, inverse agonism; at 3.6 µM; active compounds read high
Sequence of Nuclear receptor subfamily 5 group A member 2 (Homo sapiens) (O00482 whole entry, looked up): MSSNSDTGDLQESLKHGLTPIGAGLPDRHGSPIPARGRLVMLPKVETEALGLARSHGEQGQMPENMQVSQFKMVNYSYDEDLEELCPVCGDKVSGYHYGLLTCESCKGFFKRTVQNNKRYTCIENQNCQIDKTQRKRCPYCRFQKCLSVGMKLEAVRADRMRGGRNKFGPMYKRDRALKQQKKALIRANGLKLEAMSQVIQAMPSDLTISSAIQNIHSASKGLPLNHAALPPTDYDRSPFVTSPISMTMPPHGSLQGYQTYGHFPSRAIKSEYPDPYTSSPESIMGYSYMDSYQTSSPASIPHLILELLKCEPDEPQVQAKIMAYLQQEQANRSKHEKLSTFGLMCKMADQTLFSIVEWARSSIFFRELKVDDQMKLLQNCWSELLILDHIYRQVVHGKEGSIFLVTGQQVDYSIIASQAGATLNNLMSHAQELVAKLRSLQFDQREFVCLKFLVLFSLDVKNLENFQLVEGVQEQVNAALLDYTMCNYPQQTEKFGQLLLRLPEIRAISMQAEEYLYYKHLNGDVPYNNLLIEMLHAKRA

[7] = biological target: Steroidogenic factor 1 (Homo sapiens) (UniProt Q13285); assay: SF1 (NR5A1) inverse agonists, counter-screen for LRH-1 inverse agonist project, cell-based, luminescence, high throughput (AID 651614; in the data active = inhibition above about 44%;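 note: cells cotransfected with StAR promoter reporter and SF1 expression vector; 0% = vehicle on cells with receptor and 100% = vehicle on cells lacking receptor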); settings: cell-based SF1 luciferase reporter, at 3.6 µM, active compounds read high
Sequence of Steroidogenic factor 1 (Homo sapiens) (Q13285 whole entry, looked up, the tested form may be a part): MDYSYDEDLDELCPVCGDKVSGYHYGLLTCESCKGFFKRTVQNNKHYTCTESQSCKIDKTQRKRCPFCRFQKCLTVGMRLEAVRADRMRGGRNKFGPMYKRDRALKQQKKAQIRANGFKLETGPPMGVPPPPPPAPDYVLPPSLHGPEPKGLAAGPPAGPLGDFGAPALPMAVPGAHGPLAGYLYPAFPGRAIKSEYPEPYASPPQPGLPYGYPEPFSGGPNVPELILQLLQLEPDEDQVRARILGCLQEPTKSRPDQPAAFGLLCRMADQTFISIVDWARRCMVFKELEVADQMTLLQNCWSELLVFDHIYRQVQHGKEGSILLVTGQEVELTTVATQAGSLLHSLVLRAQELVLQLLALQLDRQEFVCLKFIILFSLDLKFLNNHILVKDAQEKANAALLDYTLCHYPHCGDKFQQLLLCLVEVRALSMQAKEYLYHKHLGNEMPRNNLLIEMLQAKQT

[8] = VP16 transactivation reporter inhibitors, counter-screen for LRH-1 inverse agonist project, cell-based, luminescence, high throughput (AID 651615; in the data active = inhibition above about 33%); settings: Gal4-VP16 luciferase reporter cells, at 3.6 µM, active compounds read high
[9] = test system: transactivating tegument protein VP16 (Human herpesvirus 1); assay: VP16 transactivation reporter inhibitors, counter-screen for SRC2 inhibitor project, cell-based, luminescence, single concentration (AID 652007; in the data active = inhibition above about 36%); settings: cell-based VP16 transactivation luciferase reporter, at 8.9 µM, active compounds read high
[10] = biological target: Nuclear receptor coactivator 2 (Homo sapiens) (UniProt Q15596); assay: SRC2 coactivator transcriptional activity inhibitors, confirmation, cell-based, luminescence, HEK293, triplicate (AID 652008;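 active = mean inhibition above 46.5%, the solvent-only control mean plus 3 SD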;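 note: 0% = DMSO-treated cells and 100% = Gossypol at 36 µM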); settings: HEK293 GAL4-SRC2 luciferase reporter, at 8.9 µM, active compounds read high

Measured: inhibition

O=C(Nc1nc2cc3c(cc2s1)OCCO3)C1=COCCO1
active: [7] 52.2% | [9] 70.8% | [10] 81.6%
inactive: [1] 30.4% | [2] 26.9% | [3] -78.2% | [4] 13.4% | [5] 24.4% | [6] -3.27% | [8] 4.13%

Cc1cc(C(=O)COC(=O)C2=COCCO2)c(C)n1-c1ccccc1
active: [9] 68.8% | [10] 66.6%
inactive: [1] 32.9% | [2] 5.84% | [3] -53.9% | [4] -37.1% | [5] 23.9% | [6] -86.4% | [7] 26.1% | [8] -34.8%

COc1cc2cc(C(=O)Nc3ccc4c(c3)OCCO4)[nH]c2cc1OC
inactive: [1] 27.4% | [2] -26.5% | [3] -2.55% | [4] -48.8% | [5] -32.3% | [6] -49.1% | [7] -20.5% | [8] -35.9% | [9] -41.9% | [10] 38.2%

CCCS(=O)(=O)c1cnc(C2COc3ccccc3O2)nc1N (stereo not given)
inactive: [3] 18.9% | [6] 2.93% | [7] 36.5% | [8] 23.1%
active: [1] 61.5% | [2] 44.9% | [4] 33.6% | [5] 43.2% | [9] 37.2% | [10] 75%

Cc1cccc(-n2ncc3c(N(C)C4CCCCC4)ncnc32)c1
active: [1] 72.9% | [2] 64.4% | [4] 46.4% | [5] 60.6% | [7] 52.7% | [9] 52.5% | [10] 83%
inactive: [3] 28.5% | [6] 11.5% | [8] 29%

O=C1N(c2ccccc2)C[C@@H]2C[C@@H](c3cc4ccccc4o3)N3CCC[C@@]123
inactive: [10] 43.3%
active: [1] 95.3% | [2] 96.3% | [3] 74.5% | [4] 94.7% | [5] 90.4% | [6] 109% | [7] 98% | [8] 98.4% | [9] 47.8%

O=C(OC(c1ccccc1)c1nccc2ccccc12)c1ccccc1 (stereo not given)
active: [1] 57.4% | [2] 42.8% | [5] 43.4% | [7] 45.4% | [10] 67.6%
inactive: [3] 26.3% | [4] 21.7% | [6] -16.8% | [8] -4.96% | [9] 30.1%

CC1CCCN(c2ncnc3c2cnn3-c2ccc(Cl)cc2)C1 (stereo not given)
active: [1] 88.7% | [2] 84.3% | [3] 74.4% | [4] 71.4% | [5] 80.3% | [6] 60.3% | [7] 79.2% | [8] 66.5% | [9] 82% | [10] 93.9%

CCOc1c(Br)cc(CNc2ccc3c(c2)OCCO3)cc1OC
inactive: [1] 14.5% | [2] 8.55% | [3] -25.8% | [4] 9.33% | [5] 3.55% | [6] 3.36% | [7] 19.9% | [8] 26.2% | [9] -28.8% | [10] 21.9%

O=c1c2ccccc2oc2cc(C#CC3(O)CCCCC3)ccc12
inactive: [1] 32.4% | [3] -2.8% | [4] -14.8% | [5] -28.9% | [6] -129% | [7] -33.5% | [8] -40.4% | [9] -4.85%
active: [2] 33.5% | [10] 48.9%

CC(C)(C)C(=O)/C(=C/c1ccc(Cl)cc1)n1cncn1
inactive: [3] 40.2%
active: [1] 73.4% | [2] 64.5% | [4] 59.1% | [5] 78.4% | [6] 70.4% | [7] 77% | [8] 78.9% | [9] 51.1% | [10] 79.7%

COCCn1c(C)cc(C2=NNC(=Nc3ccccc3F)SC2)c1C
active: [1] 57.4% | [2] 52.3% | [3] 60.5% | [4] 28.1% | [5] 54.2% | [7] 63% | [9] 87.2% | [10] 91.5%
inactive: [6] -47% | [8] -31.7%

CC(C)(C)c1ccc(-c2noc(CCC(N)=O)n2)cc1
active: [1] 65.2% | [2] 51.9% | [3] 59.7% | [4] 56.7% | [5] 58.9% | [6] 70% | [7] 60.8% | [8] 58.4% | [9] 83.6% | [10] 94.2%

CCOc1ccccc1-n1c(SCC(=O)Nc2ccccc2C(=O)O)nc2ccccc2c1=O
inactive: [1] 36.2% | [2] 26% | [3] 16.8% | [4] 14.7% | [5] 16% | [6] -6.48% | [7] 9.06% | [8] -14.2% | [9] 30.9%
active: [10] 49.9%

Cc1ccc(C(=O)N/N=C/c2c(O)ccc3ccccc23)cn1
inactive: [9] -4.97% | [10] 33.4%
active: [1] 65.9% | [2] 62.9% | [3] 58.7% | [4] 75.4% | [5] 84.8% | [6] 102% | [7] 89.9% | [8] 83.8%

Cc1ccc(C#N)c(SCc2nnc(-c3ccc(Cl)cc3)o2)n1
inactive: [3] 30.4% | [6] -14.8% | [7] 21.1% | [8] 7.27%
active: [1] 67.8% | [2] 54.9% | [4] 28.1% | [5] 30.7% | [9] 59.4% | [10] 85.4%

CC1CCC(C(C)C)C(OC(=O)Cn2c(-c3ccccc3)[n+](C)c3ccccc32)C1 (stereo not given)
inactive: [10] 30.4%
active: [1] 74.8% and 54.2% | [2] 76.2% and 68% | [3] 55.1% and 49.6% | [4] 75.8% and 65.7% | [5] 54% | [6] 108% | [7] 83.8% | [8] 94.5% | [9] 49.1%

COc1cc(NC(=O)COc2cc(O)c3c(c2)OC(C)(C)CC3=O)cc(OC)c1OC
inactive: [1] 17.8% | [3] -14.2% | [10] 38.5%
active: [2] 41.5% | [4] 41.3% | [5] 50.4% | [6] 57.3% | [7] 67.5% | [8] 64.6% | [9] 43.5%

COc1ccccc1-c1nnc(Sc2nc([N+](=O)[O-])nn2C)o1
active: [1] 58.5% | [2] 32.7% | [4] 36.4% | [5] 59.9% | [6] 62% | [8] 64.1% | [9] 46.1% | [10] 65.3%
inactive: [3] 18.7% | [7] 38.3%

Cc1cc(C)c2sc(NNC(=O)c3ccc(S(=O)(=O)N4CCc5ccccc5C4)cc3)nc2c1
active: [1] 46.6% | [2] 41.1% | [3] 50% | [4] 46.6% | [5] 68.6% | [6] 89.6% | [7] 66.8% | [8] 66.6%
inactive: [9] -4.24% | [10] 29.3%

O=C(CC1CS(=O)(=O)CC1CC(=O)Nc1ccc2c(c1)OCCO2)Nc1ccc2c(c1)OCCO2 (stereo not given)
active: [9] 46.5% | [10] 57%
inactive: [1] 37.1% | [2] -5.19% | [3] -14.1% | [4] -21.8% | [5] -26.2% | [6] -91.7% | [7] -43.4% | [8] -53.8%

C(=NN1CCCCCC1)c1ccc2ccccc2n1
active: [1] 88.6% | [2] 82.8% | [3] 68.3% | [4] 72.1% | [5] 87.8% | [6] 67% | [7] 87% | [8] 70.8% | [9] 92.4% | [10] 94.9%

Cc1ccc(Nc2nc(N)nc(CCl)n2)c(C)c1
active: [1] 74% | [2] 32.8% | [4] 28.1% | [6] 58.7% | [8] 56%
inactive: [3] 38.6% | [5] 20% | [7] 29.4% | [9] -27.8% | [10] 40.4%

CCOc1ccc(-c2noc(CCC(=O)O)n2)cc1
inactive: [1] 18.2% | [2] 15.1% | [3] 18.5% | [4] 5% | [5] 27.3% | [6] 38.4% | [7] 23.1% | [8] 23.4%
active: [9] 71.3% | [10] 86.1%

Cc1cc(C2=NNC(=NC3CC3)SC2)c(C)n1-c1ccccc1F
active: [1] 84.8% | [2] 88.3% | [3] 78.7% | [4] 80.7% | [5] 92% | [6] 79.6% | [7] 91.1% | [8] 79.1% | [9] 93.6% | [10] 97%

Nc1cc2ccncc2c2ccccc12
active: [1] 72% | [2] 51.6% | [3] 68.9% | [4] 47.8% | [6] 75.6% | [7] 63.2% | [8] 72.3%
inactive: [5] 8.54% | [9] 22.2% | [10] 43.4%

OCC1OC(n2ccc3c(NO)ncnc32)C(O)C1O (stereo not given)
active: [1] 93.2% | [2] 88.2% | [3] 48.2% | [4] 87.4% | [5] 93.5% | [6] 108% | [7] 97% | [8] 96% | [9] 53.9% | [10] 51.5%

CN=c1scc(-c2ccccc2F)n1/N=C/c1ccc[nH]1
active: [1] 89% | [2] 86.5% | [3] 71.6% | [4] 75.6% | [5] 87.2% | [6] 70.1% | [7] 85.6% | [8] 78.1% | [9] 87.7% | [10] 96.1%

O=C(NCc1cccnc1)/C(=C/c1ccc(-c2ccc(Cl)cc2)o1)S(=O)(=O)c1ccccc1
active: [1] 76.5% | [2] 62.8% | [3] 48.1% | [4] 47% | [5] 47.5% | [6] 79.5% | [7] 78.1% | [8] 77.2% | [9] 70.2% | [10] 50.4%
